C diff HTS: C. difficile growth inhibitors, primary screen, HTS; growth activity, negative = inhibition, % at 16 µg/mL (by protocol); 86,000 tested, 0.25% active; Clostridium difficile clinical isolate growth, OD600, 24 h; hits give low values;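 active = mean growth activity at or below -80% and every replicate also at or below -80%; inconclusive = mean at or below -80% but some replicate above -80%; inactive = mean growth activity above -80%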;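 also: 0% = DMSO wells and -100% = levofloxacin 16 µg/mL wells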
Pf Dd2 growth: P. falciparum Dd2 growth inhibitors, primary screen, SYBR Green fluorescence, single dose replicates | 72 h; hits give low values | activity change, % at 10 µM | 94,000 tested, 2.3% active | AID 1159554, 2015; in the data active = activity change below about -80%; inconclusive = no clear call, values can overlap the other calls
T cruzi growth-1: T. cruzi intracellular proliferation inhibitors, primary screen, cell-based, beta-gal Tulahuen parasites, NIH3T3 host, luminescence | T. cruzi beta-gal in NIH3T3, GalScreen luminescence, 90 h | inhibition, % at 8.34 µM | 77,000 tested, 5.9% active | AID 624255, 2012;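 active = mean inhibition above about 93%, with at least 55% of replicates each passing it, limit read from the data, passing the limit was not always enough; inconclusive = only one of those two conditions holds; inactive = neither condition holds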
T cruzi growth-2: T. cruzi intracellular proliferation inhibitors, confirmation, cell-based, NIH3T3 host, beta-gal parasite, luminescence, cherry-pick | 5,600 tested, 72% active | shares compounds with T cruzi growth-1 | T. cruzi beta-gal in NIH3T3, GalScreen luminescence, 90 h | inhibition, % at 8.35 µM;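 active = mean replicate inhibition above about 95% and at least 55% of replicates individually reaching it, limit read from the data; inconclusive = only one of the two criteria is met; inactive = neither criterion is met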
T cruzi growth-3: inhibitors of intracellular T. cruzi replication, confirmation, NIH3T3 host cells, beta-gal parasites, cherry-pick, set 2; shares compounds with T cruzi growth-1; T. cruzi beta-gal in NIH3T3, GalScreen luminescence, 90 h; inhibition, % at 2.09 µM; 5,600 tested, 21% active; AID 651740, 2012;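 active = mean inhibition above about 95%, with at least 55% of replicates also reaching it, limit read from the data; inconclusive = meets just one of the two conditions; inactive = meets neither condition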;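 also: plate controls were neutral control median for no effect and positive control median for full effect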
3T3 cytotox: cytotoxicity in mouse NIH/3T3 fibroblasts, confirmation, cytotoxicity control for T. cruzi proliferation inhibitor project, cell-based, cherry-pick, single point; shares compounds with T cruzi growth-1; NIH/3T3 viability, CellTiter-Glo ATP luminescence, 90 h; cytotoxicity (signal decrease), % at 8.35 µM; 5,600 tested, 14% active; AID 651742, 2012;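 active = mean signal decrease across replicates above about 35% based on untreated-well scatter, with enough replicates individually passing, limit read from the data; inconclusive = no rule stated though some were filed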;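 also: 0% = median of neutral control wells and 100% = median of positive control wells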
NIH3T3 tox 2: NIH/3T3 fibroblast cytotoxicity, confirmation, cytotoxicity control, cell-based, cherry-pick, single point, set 2; shares compounds with T cruzi growth-1; NIH/3T3 viability, CellTiter-Glo ATP luminescence, 90 h; inhibition, % at 24.9 µM; 5,600 tested, 56% active;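 active = mean loss of cell viability signal at or above a set limit, and enough replicates individually reaching it; inconclusive = meets only the mean limit or only the replicate share; inactive = meets neither condition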;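 also: 0% = median of neutral control wells and 100% = median of positive control wells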
* = called active by the depositor; ? = inconclusive; . = not tested or not shown. Only some compounds are listed: those with a hit (about 6.8% of all), similar ones and a draw of the others.

SMILES	C diff HTS	Pf Dd2 growth	T cruzi growth-1	T cruzi growth-2	T cruzi growth-3	3T3 cytotox	NIH3T3 tox 2
O=C(C[C@@H]1CC[C@@H]2[C@H](COC[C@@H](O)CN2C(=O)Nc2ccccc2)O1)NCCc1ccncc1	.	5.4	78.8	.	.	.	.
O=C(C[C@H]1C[C@@H]2c3cc(NC(=O)Nc4ccc(C(F)(F)F)cc4)ccc3O[C@@H]2[C@@H](CO)O1)NCc1cc(F)ccc1F	14.3	-16.5	156.0*	81.3	10.6	9.3	-3.7
C[C@@H]1CCCCO[C@@H](CN(C)Cc2ccc(C(=O)Nc3ccccc3N)cc2)[C@@H](C)CN([C@H](C)CO)C(=O)c2cc(NC(=O)Nc3ccccc3)ccc2O1	.	-75.2	34.2	.	.	.	.
C[C@H](CO)N1C[C@H](C)[C@H](CN(C)C)Oc2cc(-c3ccc(C#N)cc3)ccc2S1(=O)=O	-5.6	.	-19.4	.	.	.	.
O=C(CN1CCOCC1)N1CCCCN2[C@H](CO)[C@H](c3ccc(C#Cc4ccccc4F)cc3)[C@H]2C1	-5.7	-19.8	118.4*	87.5	19.5	19.2	95.3*
CCNC(=O)[C@@H]1[C@@H](CO)[C@@H]2Cn3c(ccc(-c4ccccc4)c3=O)[C@H]1N2C(=O)CC1CC1	-0.6	38.0	.	.	.	.	.
CN(C)C(=O)[C@@H]1[C@@H](CO)[C@@H]2Cn3c(ccc(-c4cccc(F)c4)c3=O)[C@H]1N2Cc1ccccc1	-10.6	.	102.8*	13.0	15.3	-12.2	7.1
O=C(C[C@H]1CC[C@@H]2[C@H](COC[C@H](O)CN2Cc2cccc(Cl)c2)O1)NCC1CCCCC1	37.6	.	93.9	.	.	.	.
C[C@@H]1CN([C@@H](C)CO)S(=O)(=O)c2ccc(C#CCN(C)C)cc2O[C@H]1CN(C)Cc1ccccc1	-2.7	-54.0	108.9*	105.0*	97.8*	31.6	104.3*
C[C@H]1CN([C@@H](C)CO)C(=O)CCCn2cc(nn2)CO[C@H]1CN(C)C(=O)C1CCCCC1	0.7	13.5	0.8	.	.	.	.
CCc1cnc(N2[C@H](C#N)[C@H](c3ccc(C#Cc4ccccc4F)cc3)[C@H]2CO)s1	3.9	-52.7	99.9*	91.1	105.6*	-9.4	94.9*
C[C@@H]1CN([C@@H](C)CO)S(=O)(=O)c2ccc(C#CC3CCCC3)cc2O[C@H]1CN(C)C(=O)Cc1ccccc1	-4.7	?	.	.	.	.	.
COc1cccc(NC(=O)C[C@@H]2CC[C@@H]3[C@H](COc4ccc(NS(=O)(=O)c5cccc(F)c5)cc4C(=O)N3C)O2)c1	-7.1	6.9	-9.4	.	.	.	.
O=C(C[C@@H]1C=C[C@H](NC(=O)c2ccncc2)[C@H](CO)O1)Nc1ccc(-c2ccccc2)cc1	-1.9	-1.6	61.0	.	.	.	.
COc1ccc(S(=O)(=O)N(C)C[C@H]2Oc3c(NC(=O)Nc4cccc5ccccc45)cccc3C(=O)N([C@H](C)CO)C[C@H]2C)cc1	-0.7	-82.6*	127.8*	15.0	12.0	1.5	28.9*
C[C@H](CO)N1C[C@H](C)[C@@H](CN(C)C(=O)Cc2ccccc2)OCc2ccccc2-c2c(n(C)c3ccccc23)C1=O	30.5	-81.1*	59.9	.	.	.	.
C[C@@H]1CN([C@@H](C)CO)C(=O)c2cc(NS(=O)(=O)c3ccc(F)cc3)ccc2O[C@@H](C)CCCCO[C@@H]1CN(C)S(=O)(=O)c1ccc(Cl)cc1	6.4	-76.0	?	106.5*	102.9*	-22.7	?
C[C@H]1CN([C@@H](C)CO)C(=O)c2cc(NC(=O)C3CCCCC3)ccc2O[C@@H]1CN(C)Cc1ccc(C(F)(F)F)cc1	-3.7	14.7	91.6*	92.0	38.4	-3.0	22.3
CCCC[C@]12CCCC(=O)N1CCc1c2[nH]c2ccccc12	15.3	.	.	.	.	.	.
COc1cc(CN2CC3(CCN(C(=O)Nc4c(C)noc4C)CC3)c3c([nH]c4cc(OC)ccc34)[C@@H]2CO)cc(OC)c1	2.9	-29.6	.	.	.	.	.
Cc1noc(C)c1S(=O)(=O)N(C)C[C@@H]1Oc2ccc(NC(=O)Nc3ccccc3)cc2CC(=O)N([C@H](C)CO)C[C@H]1C	.	-26.7	20.6	.	.	.	.
C[C@@H]1CN([C@H](C)CO)C(=O)Cc2cc(NC(=O)Nc3ccc4c(c3)OCO4)ccc2O[C@@H]1CN(C)Cc1ccc(C(F)(F)F)cc1	4.4	1.9	73.7	.	.	.	.
CCC(=O)N1CC2(C1)[C@H](c1ccc(-c3ccccc3OC)cc1)[C@H](CO)N2C(C)=O	-10.7	-50.8	.	.	.	.	.
COc1ccc(NC(=O)N(C)C[C@@H]2Oc3ccc(NC(=O)CCC(F)(F)F)cc3C(=O)N([C@@H](C)CO)C[C@@H]2C)cc1	-0.8	13.3	45.1	.	.	.	.
C[C@H](NC(=O)C[C@H]1C[C@H]2c3cc(NC(=O)Nc4ccc(C(F)(F)F)cc4)ccc3O[C@H]2[C@@H](CO)O1)c1ccccc1	9.2	-27.0	?	77.5	40.7	8.1	-2.0
SMILES	C diff HTS	Pf Dd2 growth	T cruzi growth-1	T cruzi growth-2	T cruzi growth-3	3T3 cytotox	NIH3T3 tox 2
C[C@H](CO)N1C[C@H](C)[C@@H](CN(C)S(=O)(=O)c2cn(C)cn2)Oc2cc(C#Cc3ccccc3)ccc2S1(=O)=O	0.5	-64.8	104.9*	106.4*	87.3	22.9	49.8*
C[C@@H]1CCCCO[C@H](CN(C)Cc2ccc3c(c2)OCO3)[C@H](C)CN([C@@H](C)CO)C(=O)c2cc(N(C)C)ccc2O1	-6.2	-18.5	-5.4	.	.	.	.
CC(C)C#Cc1ccc2c(c1)O[C@@H](CN(C)C(=O)Cc1ccccn1)[C@H](C)CN([C@H](C)CO)S2(=O)=O	-0.1	-53.2	20.3	.	.	.	.
N#C[C@H]1[C@@H](c2ccc(-c3ccc(F)cc3)cc2)[C@@H](CO)N1C(=O)Cc1ccccc1	6.3	-6.5	73.6	.	.	.	.
CC(C)NC(=O)Nc1ccc2c(c1)C(=O)N([C@@H](C)CO)C[C@@H](C)[C@H](CN(C)C(=O)CCC(F)(F)F)OCCCC[C@H](C)O2	-0.2	0.5	-35.9	.	.	.	.
COc1ccc2c3c([nH]c2c1)[C@@H](CO)N(C(=O)c1ccncc1)CC31CCN(Cc2cccnc2)CC1	0.3	-1.5	.	.	.	.	.
Cc1cccc(S(=O)(=O)N[C@H]2CC[C@H](CCn3cc(-c4ccccn4)nn3)O[C@@H]2CO)c1	-1.7	1.5	45.4	.	.	.	.
C[C@@H]1CN([C@H](C)CO)C(=O)c2cc(NS(=O)(=O)c3ccc(Cl)cc3)ccc2O[C@@H]1CN(C)S(=O)(=O)c1ccccc1	-10.4	55.0	29.3	.	.	.	.
C[C@H](CO)N1C[C@H](C)[C@@H](CN(C)C(=O)Nc2ccccc2)OCCCC[C@H](C)Oc2ccc(NC(=O)Nc3ccc(F)cc3)cc2C1=O	.	16.8	100.1*	?	-21.9	-10.5	24.0
COc1ccccc1NC(=O)Nc1ccc2c(c1)OC[C@@H](C)N(Cc1ccccc1Cl)C[C@@H](C)[C@H](OC)CN(C)C2=O	.	-96.6*	126.9*	104.1*	111.8*	1.3	14.4

Screening data: PubChem BioAssay, Broad Institute
